Activity calls are given as the source filed them.
How the values were obtained:
[1] = small molecules captured by biotinylated probe aFSTL3 – biochemical, small-molecule microarray, fluorescence 635/667, stem cell growth factor project, primary screen (AID 1064); conditions: higher = more signal;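 further: measures binding of the biotinylated anti-FSTL3 antibody to printed compounds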
[2] = binders from COS7 lysate, DM2A8 probe, primary screen, torsin A project, cell lysate, small-molecule microarray, fluorescence 635/667 (AID 1065); conditions: higher = more signal, COS7 lysate expressing mutant human TOR1A
[3] = small molecules captured by biotinylated probe aFGF2 – biochemical, small-molecule microarray, fluorescence 635/667, stem cell growth factor project, primary screen (AID 1067); conditions: higher = more signal;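 further: measures binding of biotinylated aFGF2 protein to printed compounds on slides; z-score merges feature fluorescence and signal-to-noise across triplicate slides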
[4] = small molecules captured by biotinylated probe aFGF10 – biochemical, small-molecule microarray, fluorescence 635/667, stem cell growth factor project, primary screen (AID 1071); conditions: higher = more signal;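 further: score merges 667 nm spot intensity and signal to noise from triplicate slides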
[5] = biological target: Neurogenic locus notch homolog protein 2 (Homo sapiens) (UniProt Q04721); experiment: small molecules binding Notch2 protein – biochemical, small-molecule microarray, 635 nm fluorescence, stem cell growth factors, primary screen (AID 1073); conditions: higher = more signal
[6] = biological target: Pro-neuregulin-1, membrane-bound isoform (Homo sapiens) (UniProt Q02297); experiment: small molecules binding neuregulin-1 protein – biochemical, small-molecule microarray, fluorescence 635/667, psychiatric disease protein project, primary screen (AID 1075); conditions: NRG1 binding, 635 nm fluorescence, higher = more signal;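 further: score combines 667 nm spot fluorescence with signal to noise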
[7] = system: Neuregulin-1 EGF-like domain; experiment: small molecules binding NRG1 EGF domain – biochemical, small-molecule microarray, 635 nm fluorescence, primary screen (AID 1081); conditions: higher = more signal;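 further: binding of the protein to compounds printed on small-molecule microarray slides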
[8] = FRG1 expression reporter modulators in myotubes – cell-based, C2C12 myotubes, firefly/Renilla luciferase, luminescence, FRG1 inhibition for FSHD, primary screen (AID 1084); conditions: FRG1 promoter luciferase, higher = more signal, called active from +8 up or from −8 down
[9] = small molecules captured by biotinylated probe aFST – biochemical, small-molecule microarray, fluorescence 635/667, stem cell growth factor project, primary screen (AID 1086); conditions: higher = more signal;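 further: score merges 667 nm fluorescence with signal-to-noise of each printed compound spot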
[10] = binders of probe aHhip on microarray, primary screen, stem cell growth factor project, biochemical, small-molecule microarray, fluorescence 635/667 (AID 1087); conditions: higher = more signal;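 further: score merges spot fluorescence at 667nm with spot signal to noise ratio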
[11] = system: PRMT1 (protein arginine N-methyltransferase 1); experiment: small molecules binding arginine methyltransferase PRMT1 – biochemical, small-molecule microarray, 635 nm fluorescence, primary screen (AID 1088); conditions: higher = more signal;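 further: binding of Prmt1 protein to compounds spotted on small-molecule microarray slides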
[12] = growth effects on S. cerevisiae YJM789 – YJM789 clinical isolate, OD600, 24 h, basal, primary screen (AID 1089); conditions: higher = more signal, called active from +8 up or from −8 down;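 further: growth of clinical yeast isolate S. cerevisiae YJM 789 seeded 1000 cells per well; test concentration not given here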
[13] = S. pombe growth modifiers, basal conditions – strain 972, OD600, 24 h, no modulator, primary screen (AID 1090);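 further: basal condition with compound alone and no growth modifier present; test concentration not given here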; conditions: S. pombe 972 growth, higher = more signal, called active from +8 up or from −8 down
[14] = budding yeast growth modifiers under rapamycin – strain BY4716, OD600, 96 h, primary screen (AID 1091); further: test concentration not given here; conditions: S. cerevisiae BY4716 + rapamycin, higher = more signal, called active from +8 up or from −8 down
[15] = biological target: Torsin-1A-interacting protein 2 (Homo sapiens) (UniProt Q8NFQ8); experiment: small molecules binding lysate-expressed LULL1 – cell lysate, human LULL1 lysate, 635/667 nm fluorescence, primary screen (AID 1092); conditions: small-molecule microarray, hLULL1 lysate binding, 635 nm fluorescence; higher = more signal;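 further: probe is lysate of COS7 cells overexpressing human LULL1; score merges per-feature 667 nm fluorescence with signal-to-noise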
[16] = optical density change of DRC41 E. coli – strain DRC41, OD650, 24 h, E. coli filamentation project, primary screen (AID 1093);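 further: MC1000 strain lacking acrAB efflux and sulA so SOS filamentation is blocked; test concentration not given here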; conditions: E. coli DRC41 growth, higher = more signal, called active from +8 up or from −8 down
[17] = probe aLefty2 binding to arrayed compounds – biochemical, biotinylated probe, 635/667 nm fluorescence, primary screen (AID 1094); conditions: small-molecule microarray, higher = more signal;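 further: score merges spot fluorescence near 667 nm with spot signal-to-noise ratio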
[18] = system: Noggin (protein binding on small-molecule microarray); experiment: small molecules binding Noggin protein – biochemical, 635/667 nm fluorescence, primary screen (AID 1095); conditions: 635 nm fluorescence, higher = more signal;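 further: score merges 667 nm feature fluorescence with signal to noise over triplicate slides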
[19] = biological target: Neurogenic locus notch homolog protein 3 (Homo sapiens) (UniProt Q9UM47); experiment: small molecules binding NOTCH3 protein – biochemical, 635/667 nm fluorescence, primary screen (AID 1096); conditions: small-molecule microarray, 635 nm fluorescence, higher = more signal
[20] = probe aEGFR binding to arrayed compounds – biochemical, biotinylated probe, 635/667 nm fluorescence, primary screen (AID 1097); conditions: small-molecule microarray, higher = more signal;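 further: probe is a biotinylated anti-EGFR antibody binding compounds printed on slides; score combines fluorescence near 667 nm and signal to noise of each spot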

Sequence of Torsin-1A-interacting protein 2 (Homo sapiens) (Q8NFQ8 whole entry, looked up): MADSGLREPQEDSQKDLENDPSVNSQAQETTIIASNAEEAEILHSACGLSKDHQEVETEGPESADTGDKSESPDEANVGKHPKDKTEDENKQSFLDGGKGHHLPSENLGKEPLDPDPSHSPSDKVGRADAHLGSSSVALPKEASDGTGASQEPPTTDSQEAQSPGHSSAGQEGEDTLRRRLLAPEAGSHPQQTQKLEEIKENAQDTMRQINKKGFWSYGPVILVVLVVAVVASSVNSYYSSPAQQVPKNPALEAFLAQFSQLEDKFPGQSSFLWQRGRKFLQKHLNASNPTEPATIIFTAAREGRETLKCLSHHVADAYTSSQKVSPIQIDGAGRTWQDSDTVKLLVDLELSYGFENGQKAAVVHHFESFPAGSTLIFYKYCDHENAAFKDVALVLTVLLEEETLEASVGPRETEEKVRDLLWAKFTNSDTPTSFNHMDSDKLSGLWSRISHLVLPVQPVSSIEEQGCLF
Sequence of Neurogenic locus notch homolog protein 2 (Homo sapiens) (Q04721 whole entry, looked up, canonical isoform): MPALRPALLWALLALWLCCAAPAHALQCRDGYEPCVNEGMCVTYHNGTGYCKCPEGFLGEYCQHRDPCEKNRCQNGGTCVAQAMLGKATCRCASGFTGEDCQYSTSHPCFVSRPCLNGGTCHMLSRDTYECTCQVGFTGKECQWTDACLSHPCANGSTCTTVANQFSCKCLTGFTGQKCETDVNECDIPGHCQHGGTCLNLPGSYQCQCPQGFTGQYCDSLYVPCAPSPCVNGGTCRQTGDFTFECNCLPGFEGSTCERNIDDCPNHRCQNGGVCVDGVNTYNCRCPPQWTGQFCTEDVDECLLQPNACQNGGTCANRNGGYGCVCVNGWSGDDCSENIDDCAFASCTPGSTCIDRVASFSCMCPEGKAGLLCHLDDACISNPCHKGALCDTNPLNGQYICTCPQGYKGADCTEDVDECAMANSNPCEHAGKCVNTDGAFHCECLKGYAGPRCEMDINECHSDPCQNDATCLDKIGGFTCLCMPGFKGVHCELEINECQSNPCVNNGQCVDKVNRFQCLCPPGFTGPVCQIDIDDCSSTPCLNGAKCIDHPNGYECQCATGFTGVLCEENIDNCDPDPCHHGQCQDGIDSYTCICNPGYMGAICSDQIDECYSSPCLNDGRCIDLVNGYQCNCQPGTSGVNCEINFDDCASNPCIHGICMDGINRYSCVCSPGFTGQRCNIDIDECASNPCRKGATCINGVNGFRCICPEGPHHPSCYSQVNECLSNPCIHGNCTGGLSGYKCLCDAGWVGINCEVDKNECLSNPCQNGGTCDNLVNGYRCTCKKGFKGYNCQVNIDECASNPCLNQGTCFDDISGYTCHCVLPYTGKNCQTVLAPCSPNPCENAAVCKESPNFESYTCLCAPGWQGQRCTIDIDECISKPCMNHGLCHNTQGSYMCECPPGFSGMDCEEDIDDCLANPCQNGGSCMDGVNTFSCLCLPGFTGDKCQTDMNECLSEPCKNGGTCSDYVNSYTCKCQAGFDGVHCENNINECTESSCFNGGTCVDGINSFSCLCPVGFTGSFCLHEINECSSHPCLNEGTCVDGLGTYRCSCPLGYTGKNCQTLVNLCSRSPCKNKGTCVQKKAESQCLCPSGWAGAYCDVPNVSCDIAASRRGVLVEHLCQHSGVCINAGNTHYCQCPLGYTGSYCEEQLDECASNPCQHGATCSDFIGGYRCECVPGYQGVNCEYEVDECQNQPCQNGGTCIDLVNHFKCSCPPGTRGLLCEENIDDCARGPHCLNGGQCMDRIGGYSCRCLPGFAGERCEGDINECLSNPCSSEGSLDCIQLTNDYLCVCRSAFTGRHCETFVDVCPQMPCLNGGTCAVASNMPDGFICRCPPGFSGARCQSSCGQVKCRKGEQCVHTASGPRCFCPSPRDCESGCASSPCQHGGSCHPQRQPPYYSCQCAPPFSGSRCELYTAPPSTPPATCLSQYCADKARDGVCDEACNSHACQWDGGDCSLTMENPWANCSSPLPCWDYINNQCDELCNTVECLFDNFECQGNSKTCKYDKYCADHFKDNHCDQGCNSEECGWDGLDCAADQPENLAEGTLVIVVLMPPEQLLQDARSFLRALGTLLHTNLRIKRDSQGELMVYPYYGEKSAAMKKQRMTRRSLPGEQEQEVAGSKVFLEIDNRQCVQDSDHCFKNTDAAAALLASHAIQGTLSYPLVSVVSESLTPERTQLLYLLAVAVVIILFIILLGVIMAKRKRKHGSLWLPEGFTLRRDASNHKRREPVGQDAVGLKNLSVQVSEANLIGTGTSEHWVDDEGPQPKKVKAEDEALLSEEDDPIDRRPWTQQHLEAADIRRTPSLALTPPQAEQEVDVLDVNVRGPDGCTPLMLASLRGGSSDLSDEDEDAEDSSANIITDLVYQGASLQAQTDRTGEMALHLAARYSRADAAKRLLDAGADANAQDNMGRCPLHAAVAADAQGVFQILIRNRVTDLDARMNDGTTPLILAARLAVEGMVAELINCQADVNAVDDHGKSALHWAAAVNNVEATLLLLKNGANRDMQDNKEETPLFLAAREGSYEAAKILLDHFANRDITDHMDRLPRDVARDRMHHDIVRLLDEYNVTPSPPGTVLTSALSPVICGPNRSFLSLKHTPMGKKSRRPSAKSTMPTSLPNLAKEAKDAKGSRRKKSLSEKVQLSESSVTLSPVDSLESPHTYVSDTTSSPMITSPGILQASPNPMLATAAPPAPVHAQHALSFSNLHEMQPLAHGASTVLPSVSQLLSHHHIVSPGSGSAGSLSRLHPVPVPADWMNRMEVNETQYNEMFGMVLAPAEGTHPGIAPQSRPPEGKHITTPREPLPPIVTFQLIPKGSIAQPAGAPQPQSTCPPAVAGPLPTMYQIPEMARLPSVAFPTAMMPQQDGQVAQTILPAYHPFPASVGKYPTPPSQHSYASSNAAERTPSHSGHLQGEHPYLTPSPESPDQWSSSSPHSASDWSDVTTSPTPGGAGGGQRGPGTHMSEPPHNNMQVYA
Sequence of Pro-neuregulin-1, membrane-bound isoform (Homo sapiens) (Q02297 whole entry, looked up, the tested form may be a part, canonical isoform): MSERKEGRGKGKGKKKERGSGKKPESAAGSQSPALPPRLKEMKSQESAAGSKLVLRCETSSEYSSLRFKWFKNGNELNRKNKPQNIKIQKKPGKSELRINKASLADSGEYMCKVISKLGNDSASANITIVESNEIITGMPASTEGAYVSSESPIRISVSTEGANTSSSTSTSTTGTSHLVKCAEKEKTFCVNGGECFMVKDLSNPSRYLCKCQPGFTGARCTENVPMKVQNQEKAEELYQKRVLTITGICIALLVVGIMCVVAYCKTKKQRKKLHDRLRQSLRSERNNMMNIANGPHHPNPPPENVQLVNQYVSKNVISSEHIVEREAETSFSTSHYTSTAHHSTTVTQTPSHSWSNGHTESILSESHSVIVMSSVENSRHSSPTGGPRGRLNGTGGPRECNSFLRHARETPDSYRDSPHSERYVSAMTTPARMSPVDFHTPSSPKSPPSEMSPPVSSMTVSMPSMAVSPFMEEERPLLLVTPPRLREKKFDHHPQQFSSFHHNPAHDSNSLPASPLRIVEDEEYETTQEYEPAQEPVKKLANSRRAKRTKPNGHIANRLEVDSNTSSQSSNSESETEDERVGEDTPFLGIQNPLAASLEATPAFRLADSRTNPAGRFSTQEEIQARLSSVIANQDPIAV

| Compound | composite z-score [1] | composite z-score [2] | composite z-score [3] | composite z-score [4] | composite z-score [5] | composite z-score [6] | composite z-score [7] | z-score [8] | composite z-score [9] | composite z-score [10] | composite z-score [11] | z-score [12] | z-score [13] | z-score [14] | composite z-score [15] | z-score [16] | composite z-score [17] | composite z-score [18] | composite z-score [19] | composite z-score [20] |
| --- | --- | --- | --- | --- | --- | --- | --- | --- | --- | --- | --- | --- | --- | --- | --- | --- | --- | --- | --- | --- |
| CCOC(=O)C1=CC[C@@H](c2ccc(-c3ccc(OCc4ccccc4)cc3)c(OC)c2)N(S(=O)(=O)c2ccc(C)cc2)[C@H]1c1ccccc1 | -0.216 | 0.448 | 0.0188 | 0.668 | 1.49 | 1.36 | 0.952 | 0.141 (inactive) | 0.9 | 0.314 | 1.46 | -0.534 (inactive) | -1.27 (inactive) | 3.66 (inactive) | 2.93 | -0.0642 (inactive) | 0.158 | 0.73 | 1.09 | -0.0255 |
| COCCCNC(=O)[C@@]1(Sc2ccc(C)cc2)CC(=O)N(Cc2cc(C(F)(F)F)cc(C(F)(F)F)c2)[C@@H]1c1ccc(CO)cc1I | 1.12 | -0.181 | -0.147 | -0.811 | -1.43 | 2.17 | 1.35 | -0.925 (inactive) | -0.265 | 1.67 | -0.217 | -1.27 (inactive) | -3.56 (inactive) | 0.0085 (inactive) | 1.46 | 0.486 (inactive) | -0.105 | -1.76 | -0.973 | -0.288 |
| COc1cc(Cc2cc3c(c(CCc4ccccc4)n2)[Si](C(C)C)(C(C)C)OC3)cc(OC)c1OC | -0.0934 | -0.0736 | -0.146 | -0.108 | -0.0899 | -0.35 | -0.233 | 0.311 (inactive) | 0.337 | -0.0672 | 0.735 | 0.238 (inactive) | -0.226 (inactive) | 0.0563 (inactive) | -0.244 | -1.02 (inactive) | -0.184 | 0.684 | 0.483 | 0.286 |
| O=C1C2C=CC(C(O)C(c3ccccc3)c3ccccc3)N(Nc3ccc([N+](=O)[O-])cc3)C2C(=O)N1c1ccccc1 (stereo not given) | 0.141 | 0.311 | 0.138 | 1.16 | 1.64 | 1.84 | 1.27 | 0.117 (inactive) | 1.37 | -0.0994 | 1.38 | 0.384 (inactive) | 1.86 (inactive) | 2.85 (inactive) | 3.67 | -0.07 (inactive) | 0.109 | -0.181 | 1.07 | 0.121 |
| C=CC(=O)O[C@@H](Cc1ccccc1)[C@H]1C2C=CCCC=C2CN1Cc1cccc(Cl)c1 (stereo not given in full) | 0.32 | -0.32 | -0.123 | -0.682 | -0.657 | -0.518 | -1.2 | -1.44 (inactive) | -0.254 | 0.176 | -2.25 | -0.476 (inactive) | -2.23 (inactive) | -1.47 (inactive) | -0.469 | 2.01 (inactive) | -0.192 | -0.551 | -1.53 | -0.189 |
| C[C@@H]1C=CCC(=O)OC[C@H]2O[C@@H](C=C[C@@H]2O)[C@H](C)C=CCC(=O)OC[C@H]2O[C@H]1C=C[C@@H]2O | -0.663 | 0.919 | -0.113 | 0.526 | 0.16 | -0.0241 | 0.567 | -0.274 (inactive) | 0.0915 | 0.346 | 1.06 | -2.14 (inactive) | -2.87 (inactive) | -1.09 (inactive) | -0.552 | 0.332 (inactive) | -0.0196 | 1.37 | 1 | 0.0779 |
| COCCOC(=O)N1C(=O)[C@@]2(c3cc(C#CCC(C(=O)OC)C(=O)OC)ccc31)[C@H](C(=O)N1CCN(c3ncccn3)CC1)[C@H]1C(=O)O[C@H](c3ccccc3)[C@H](c3ccccc3)N1[C@@H]2c1ccc(O)cc1 | -0.0797 | 1.47 | 0.0051 | 0.579 | 1.08 | 1.07 | 1.2 | -0.24 (inactive) | -0.304 | 0.0623 | 1.54 | -0.256 (inactive) | -1.38 (inactive) | 0.921 (inactive) | 2.23 | 3.19 (inactive) | -0.0288 | 0.414 | 1.17 | -0.0675 |
| C=CCC(OC(C)=O)[C@@H]1[C@@H](N(Cc2ccc(-c3ccccc3)cc2)C(=O)c2ccc(C)cc2)c2cc(OCCCO)ccc2N1C(=O)c1ccc(-c2ccccc2)cc1 (stereo not given in full) | -0.0264 | -0.192 | -0.006 | 0.0126 | -0.245 | -0.0564 | -0.538 | -2.08 (inactive) | 0.186 | -0.405 | -0.173 | -3.23 (inactive) | -1.88 (inactive) | -1.75 (inactive) | 0.554 | 0.65 (inactive) | 0.0026 | -0.404 | -0.532 | 0.039 |
| Cc1ccc(S[C@]2(C(=O)NC3CC3)CC(=O)N(Cc3cc(C(F)(F)F)cc(C(F)(F)F)c3)[C@@H]2c2ccc(CO)cc2)cc1 | -0.293 | 0.0772 | -0.138 | 0.138 | 0.1 | 0.522 | 1.24 | -0.799 (inactive) | 0.0733 | -0.295 | 1.55 | -1.18 (inactive) | -1.51 (inactive) | -2.53 (inactive) | 2.27 | -0.83 (inactive) | -0.213 | 0.756 | 0.58 | -0.0772 |
| O=C1c2ccccc2[C@](Cc2ccccc2I)(C(=O)NCC(F)(F)F)[C@H](c2ccc(CO)cc2)N1Cc1ccccc1C(F)(F)F | -0.379 | 0.57 | -0.0856 | 0.22 | 0.902 | 1 | 1.2 | -0.307 (inactive) | 1.16 | -0.466 | 1.34 | 0.129 (inactive) | -1.15 (inactive) | -1.32 (inactive) | 2.54 | 0.098 (inactive) | -0.366 | -0.11 | 1.02 | 0.0443 |

From PubChem BioAssay
